# In PubChem BioAssay (EPA / NIEHS):
# Several values for one entry are separate records, joined by “and”; a condition that tells them apart may be missing. Equal values may be shown once. Some compounds were tested as several samples or in several runs, with calls that do not always agree. Activity calls are given as the source filed them. Rule for the calls: active = hit-call score of the fitted dose curve at least 0.9, where 1 is the maximum; inactive = score below 0.9.
# Columns and labels:
# [1] = read-out: Interleukin-8 (IL8), CXCL8 (gene 3576); experiment: BSK_CASM3C_IL8: BioMAP Diversity Plus: CASM3C Assay for Interleukin-8 (IL8) Biomarker Activity (AID 2283042); conditions: primary human coronary artery smooth muscle cells; actives raise or lower the signal;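 note: IL-8 protein level quantified by ELISA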
# [2] = read-out: Macrophage colony-stimulating factor (MCSF), CSF1 (gene 1435); experiment: BSK_CASM3C_MCSF: BioMAP Diversity Plus: CASM3C Assay for Macrophage colony-stimulating factor (MCSF) Biomarker Activity (AID 2283044); conditions: primary human coronary artery smooth muscle cells; actives raise or lower the signal;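 note: M-CSF protein amount quantified by ELISA after 24 h exposure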
# [3] = read-out: Low-density lipoprotein receptor (LDLR), LDLR (gene 3949); experiment: BSK_CASM3C_LDLR: BioMAP Diversity Plus: CASM3C Assay for Low-density lipoprotein receptor (LDLR) Biomarker Activity (AID 2283045); conditions: primary human coronary artery smooth muscle cells; actives raise or lower the signal;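 note: LDLR protein level on the cell surface quantified by ELISA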
# [4] = read-out: Monocyte Chemoattractant Protein-1 (MCP1), CCL2 (gene 6347); experiment: BSK_CASM3C_MCP1: BioMAP Diversity Plus: CASM3C Assay for Monocyte Chemoattractant Protein-1 (MCP1) Biomarker Activity (AID 2283046); conditions: primary human coronary artery smooth muscle cells; actives raise or lower the signal;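 note: MCP-1 level quantified by ELISA 24 h after dosing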
# [5] = BSK_CASM3C_Proliferation: Cell Proliferation Assessment in the BioMAP Diversity Plus: CASM3C Assay (AID 2283047); conditions: primary human coronary artery smooth muscle cells;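 note: sulforhodamine B total protein stain as relative cell number at 560 nm; sub-confluent cells exposed 48 h before staining; fitted both ways against DMSO so gain or loss of cell number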
# [6] = read-out: Monokine induced gamma interferon (MIG), CXCL9 (gene 4283); experiment: BSK_CASM3C_MIG: BioMAP Diversity Plus: CASM3C Assay for Monokine induced gamma interferon (MIG) Biomarker Activity (AID 2283048); conditions: primary human coronary artery smooth muscle cells; actives raise or lower the signal;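 note: MIG protein level measured by ELISA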
# [7] = read-out: serum amyloid A (SAA), SAA1 (gene 6288); experiment: BSK_CASM3C_SAA: BioMAP Diversity Plus: CASM3C Assay for serum amyloid A (SAA) Biomarker Activity (AID 2283049); conditions: primary human coronary artery smooth muscle cells; actives raise or lower the signal;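 note: SAA protein level quantified by ELISA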
# [8] = BSK_CASM3C_SRB: Viability Assessment in the BioMAP Diversity Plus: CASM3C Assay (AID 2283050); conditions: primary human coronary artery smooth muscle cells;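 note: total protein by SRB staining as cytotoxicity measure in parallel cultures; cells exposed to compound for 24 h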
# [9] = read-out: Thrombomodulin, THBD (gene 7056); experiment: BSK_CASM3C_Thrombomodulin: BioMAP Diversity Plus: CASM3C Assay for Thrombomodulin Biomarker Activity (AID 2283051); conditions: primary human coronary artery smooth muscle cells; actives raise or lower the signal;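 note: thrombomodulin protein level measured by ELISA 24 h after dosing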
# [10] = read-out: Human Leukocyte Antigen - DR isotype (HLADR), HLA-DRA (gene 3122); experiment: BSK_CASM3C_HLADR: BioMAP Diversity Plus: CASM3C Assay for Human Leukocyte Antigen - DR isotype (HLADR) Biomarker Activity (AID 2283043); conditions: primary human coronary artery smooth muscle cells; actives raise or lower the signal;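 note: cell-surface HLA-DR protein level quantified by ELISA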
Structure (SMILES),outcome [1],AC50 [2],outcome [3],AC50 [4],AC50 [5],AC50 [6],AC50 [7],AC50 [8],outcome [9],outcome [10],outcome [2],outcome [4],outcome [5],outcome [6],outcome [7],outcome [8],AC50 [10],AC50 [9],AC50 [1],AC50 [3]
CC(=O)C1(C)CC2=C(CCCC2(C)C)CC1C (stereo not given),inactive,10.3 µM (active),inactive,20 µM (active),13.2 µM (active),27.6 µM (active),11.9 µM (active),12.4 µM (active),inactive,–,–,–,–,–,–,–,–,–,–,–
CN(c1nccc(=O)[nH]1)C1CCN(c2nc3ccccc3n2Cc2ccc(F)cc2)CC1,inactive,–,inactive,–,–,–,–,–,inactive,inactive,inactive,inactive,inactive,inactive,inactive,inactive,–,–,–,–
C=C(C)[C@H]1CC=C(C)C(=O)C1,inactive,–,inactive,–,–,–,–,–,inactive,inactive,inactive,inactive,inactive,inactive,inactive,inactive,–,–,–,–
Clc1cc(Cl)c(-c2c(Cl)c(Cl)cc(Cl)c2Cl)cc1Cl,inactive,–,inactive,–,0.023 µM (active),–,–,–,inactive,inactive,inactive,inactive,–,inactive,inactive,inactive,–,–,–,–
O=C1OC[C@H](Cc2cccc(O)c2)[C@H]1Cc1cccc(O)c1,inactive,–,inactive,–,–,–,–,–,inactive,inactive,inactive,inactive,inactive,inactive,inactive,inactive,–,–,–,–
COc1cc(Cl)c(OC)cc1N,inactive,–,inactive,–,–,–,–,–,inactive,inactive,inactive,inactive,inactive,inactive,inactive,inactive,–,–,–,–
Cc1cc(CCC(=O)OCCOCCOCCOC(=O)CCc2cc(C)c(O)c(C(C)(C)C)c2)cc(C(C)(C)C)c1O,inactive,–,inactive,–,–,–,–,–,inactive,inactive,inactive,inactive,inactive,inactive,inactive,inactive,–,–,–,–
C=C(C)C(=O)OCCOCCOCCOCCOC(=O)C(=C)C,inactive,–,inactive,–,–,–,–,–,inactive,–,inactive,inactive,inactive,inactive,inactive,inactive,1.44 µM (active),–,–,–
CCOC(=O)C(C#N)=C(c1ccccc1)c1ccccc1,inactive,–,inactive,–,12.8 µM (active) and 3.97 µM (active),–,–,–,inactive,inactive,inactive,inactive,–,inactive,inactive,inactive,–,13.7 µM (active),–,–
CC(C=O)Cc1ccc(C(C)(C)C)cc1 (stereo not given),inactive,27.5 µM (active),inactive,30.6 µM (active),32.3 µM (active),30.7 µM (active),–,31.3 µM (active),inactive,–,–,–,–,–,inactive,–,28.8 µM (active),–,–,–
CC(C)(N=C=O)c1cccc(C(C)(C)N=C=O)c1,inactive,–,inactive,–,–,–,–,–,inactive,inactive,inactive,inactive,inactive,inactive,inactive,inactive,–,–,–,–
O=CN1CCOCC1,inactive,–,inactive,–,–,–,–,–,inactive,inactive,inactive,inactive,inactive,inactive,inactive,inactive,–,–,–,–
CCC(C)c1cc([N+](=O)[O-])cc([N+](=O)[O-])c1OC(=O)OC(C)C (stereo not given),–,32.7 µM (active),–,32.3 µM (active),29.7 µM (active),30.7 µM (active),34.1 µM (active),25.8 µM (active),–,–,–,–,–,–,–,–,13.7 µM (active),36.8 µM (active),4.74 µM (active),31.8 µM (active)
O=C1OC2(c3ccccc31)c1ccc(O)c(Br)c1Oc1c2ccc(O)c1Br,inactive,–,inactive,–,–,–,–,–,inactive,inactive,inactive,inactive,inactive,inactive,inactive,inactive,–,–,–,–
CC1(C)C2=CCCC(C)(C)[C@]23CC[C@H]1C3,inactive,32.7 µM (active),–,31.3 µM (active),30.7 µM (active),–,20 µM (active),31.1 µM (active),inactive,–,–,–,–,inactive,–,–,20 µM (active),–,–,34.6 µM (active)
O=C1c2ccccc2C(=O)c2c(O)ccc(O)c21,inactive,–,inactive,–,15 µM (active),–,–,–,inactive,–,inactive,inactive,–,inactive,inactive,inactive,4.94 µM (active),–,–,–
c1ccc(Oc2ccccc2)cc1,inactive,–,inactive,–,–,–,–,–,inactive,inactive,inactive,inactive,inactive,inactive,inactive,inactive,–,–,–,–
CN(C)C(=S)SC(=S)N(C)C,inactive,–,inactive,–,19.9 µM (active),19.9 µM (active),–,–,–,–,inactive,inactive,–,–,inactive,inactive,19.9 µM (active),4.02 µM (active),–,–
c1ccc(CCc2ccccc2)cc1,inactive,29.5 µM (active),–,33.1 µM (active),–,–,26.4 µM (active),29.1 µM (active),inactive,–,–,–,inactive,inactive,–,–,29 µM (active),–,–,30.6 µM (active)
O=C(Nc1ccc2c(O)c(N=Nc3ccc(N=Nc4ccc(S(=O)(=O)O)cc4)cc3)c(S(=O)(=O)O)cc2c1)c1ccccc1,inactive,–,inactive,–,–,–,–,–,inactive,inactive,inactive,inactive,inactive,inactive,inactive,inactive,–,–,–,–
COc1ccc(OC)c(N=Nc2c(O)ccc3ccccc23)c1,inactive,0.0186 µM (active),–,–,33.6 µM (active),–,–,20 µM (active),inactive,inactive,–,inactive,–,inactive,inactive,–,–,–,–,0.119 µM (active)
CCCCCCC(CO)CCCC (stereo not given),inactive,–,inactive,–,–,–,–,–,inactive,inactive,inactive,inactive,inactive,inactive,inactive,inactive,–,–,–,–
CCN(CC)C(=O)N(CC)CC,inactive,–,inactive,–,–,–,–,–,inactive,inactive,inactive,inactive,inactive,inactive,inactive,inactive,–,–,–,–
